Screening results deposited in PubChem BioAssay by several laboratories.
MazEF act – MazEF (E. coli) toxin RNase activation | P0AE70 | FAM/BHQ RNA-DNA oligo cleavage fluorescence, 5 h | activation, % at 20 µM | 350,000 tested, 0.32% active; in the data active = activation above about 50%
BoNT-A LC inh2 – blocks Botulinum neurotoxin A light chain protease; 360,000 tested, 0.17% active; AID 588499; multiplex microsphere protease substrate cleavage, flow cytometry; inhibition, % at 10 µM; also: plate controls were buffer without enzyme for full effect and enzyme alone for no effect
BoNT-F LC inh – BoNT F light chain protease inhibition; Multiplex microsphere protease cleavage assay, flow cytometry; inhibition, % at 10 µM; 360,000 tested, 0.22% active; in the data active = inhibition above about 35%, passing the limit was not always enough; inconclusive = no clear call, values can overlap the other calls; also: plate controls were buffer without enzyme for full effect and enzyme alone for no effect
Anthrax LF prot – blocks Bacillus anthracis lethal factor protease. multiplex microsphere protease cleavage assay, LF. inhibition, % at 10 µM. 360,000 tested, 0.12% active; also: plate controls were buffer without enzyme for full effect and enzyme alone for no effect
Target sequence (P15917 whole entry, looked up): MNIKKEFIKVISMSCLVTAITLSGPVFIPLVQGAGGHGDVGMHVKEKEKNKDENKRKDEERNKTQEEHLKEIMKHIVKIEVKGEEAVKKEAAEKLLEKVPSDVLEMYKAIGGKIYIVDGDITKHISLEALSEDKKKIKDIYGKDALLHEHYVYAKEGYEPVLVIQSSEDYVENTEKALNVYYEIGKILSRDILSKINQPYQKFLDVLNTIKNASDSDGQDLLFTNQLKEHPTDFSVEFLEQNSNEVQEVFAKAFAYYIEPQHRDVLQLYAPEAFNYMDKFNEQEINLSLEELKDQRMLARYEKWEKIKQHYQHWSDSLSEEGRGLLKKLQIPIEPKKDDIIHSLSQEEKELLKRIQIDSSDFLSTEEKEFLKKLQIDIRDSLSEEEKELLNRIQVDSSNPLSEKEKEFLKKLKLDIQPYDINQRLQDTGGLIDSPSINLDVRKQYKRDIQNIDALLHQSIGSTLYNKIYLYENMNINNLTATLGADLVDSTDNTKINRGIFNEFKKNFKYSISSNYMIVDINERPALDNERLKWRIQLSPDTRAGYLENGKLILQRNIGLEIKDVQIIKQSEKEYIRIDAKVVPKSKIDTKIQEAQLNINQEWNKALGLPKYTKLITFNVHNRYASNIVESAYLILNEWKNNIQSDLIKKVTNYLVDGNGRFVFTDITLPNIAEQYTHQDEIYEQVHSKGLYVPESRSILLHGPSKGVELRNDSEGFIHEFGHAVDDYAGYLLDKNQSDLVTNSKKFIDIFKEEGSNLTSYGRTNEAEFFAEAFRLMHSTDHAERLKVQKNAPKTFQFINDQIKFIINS
Autofluor counter – compound fluorescence in toxin protease inhibitor counterscreen; 360,000 tested, 3.1% active; fluorescence intensity (no concentration beside the values); compound autofluorescence counterscreen, microsphere flow cytometry; active compounds read high; in the data active = fluorescence intensity above about 16000; inconclusive = no clear call, values can overlap the other calls
* hit, by the source's call; ? = inconclusive; · = not tested or not shown. Shown are actives, neighbours in structure and some others; about 3.7% of the full set was active somewhere. Rule as the data show it, unless noted: active = inhibition above about 30%; inconclusive = no clear call, values can overlap the other calls; inactive = below that.

SMILES	MazEF act	BoNT-A LC inh2	BoNT-F LC inh	Anthrax LF prot	Autofluor counter
O=C(Nc1cccc(Cl)c1)OC1CCCCc2cccnc21 (centres undefined)	8.3	0.4	-4.4	-8.5	6207
Cc1cc(N2CCOCC2)nc2ccc(Cl)cc12	8.3	-0.2	?	-8.8	4503
CC(C)CN1C(=O)C(=O)N(CC(=O)N(C)CC(=O)Nc2ccc(F)cc2)C1=O	4.3	-0.8	-4.1	1.5	4306
CN1/C(=C\C=O)C(C)(C)c2ccccc21	18.2	-0.9	-6.7	-2.7	5805
O=C(O)CCCCCNC(=O)c1ccc(C(=O)NCCCCCC(=O)O)cc1	3.3	0.4	-0.8	-2.7	4778
Cc1ccc(S(=O)(=O)CNC(=S)c2cccc(C)c2)cc1	3.4	-0.7	-7.4	-1.8	10274
O=C(CCNC(=O)c1ccc(Cl)cc1)Nc1cc(C(F)(F)F)ccc1N1CCOCC1	-0.5	-0.1	-5.0	6.6	3892
Cc1ccc(C(C)NC(=O)c2ccco2)cc1C (centres undefined)	-2.9	-2.2	-5.6	-0.8	21456*
C[C@@H]1CCCCO[C@H](CN(C)Cc2ccc3c(c2)OCO3)[C@@H](C)CN([C@H](C)CO)C(=O)c2cc(NC(=O)c3ccccc3)ccc2O1	2.3	0.2	-0.4	-6.3	3912
COc1ccc([C@H]2CC(=O)C=C(c3cccc(C(C)C)c3)C2)cc1OC	-0.4	-0.5	-4.6	4.9	3869
O=c1[nH]c(CN2CCCCC2)nc2ccccc12	7.7	0.6	-2.4	-3.3	2771
COCCN(Cc1cn(C)nc1-c1ccc(Oc2ccccc2)cc1)C(C)C	-14.2	-6.9	?	-19.3	4079
CCc1ccc(NC(=O)c2cccnc2)cc1	4.0	?	-5.0	-2.3	21122*
O=C1C(Cl)=C(Nc2ccc(F)cc2)C(=O)N1CCc1ccccc1	18.7	-0.1	2.6	3.5	2737
CCc1nnc(NC(=O)CSc2nc(C)c3c(c2C#N)CCCC3)s1	2.8	0.0	-4.7	-1.4	10128
CCCn1nnnc1-c1cccc(Cl)c1	1.4	1.1	1.1	1.5	20165*
Cc1nc(N2CCC(C(N)=O)CC2)c2nnn(Cc3ccccc3)c2n1	0.1	-2.5	-1.6	3.9	21409*
CN1CCCC1CN1CCCC1 (centres undefined)	·	-1.0	-21.1	-15.1	6209
Cc1nn(Cc2ccc(C(=O)Nc3ccccc3C(F)(F)F)o2)c(C)c1Br	-4.9	-0.4	-1.4	-2.5	23948*
COc1ccc2nc(C)cc(SCC(=O)NNC(=O)COc3cccc4ccccc34)c2c1	2.6	0.6	3.1	-0.9	2517
O=C(/C=C/[C@H]1O[C@@H](n2ccc(=O)[nH]c2=O)[C@H](O)[C@@H]1O)NCCCc1ccccc1	·	0.8	-3.4	-1.1	6072
Cc1ccc(C(=O)N/C(=C\c2cccs2)C(=O)NCCc2c[nH]c3ccccc23)cc1C	-2.6	-1.6	-6.2	-3.2	16774*
Cc1cc(C)n(Cc2ccc(NC(=O)c3nn(C)cc3[N+](=O)[O-])cc2)n1	-0.1	1.7	1.0	-11.1	22583*
O=C(NC1CCCCC1)N1CCC(c2nc3ccc(Cl)cc3[nH]2)CC1	-1.1	-0.7	-1.3	-4.6	16224*
NC(Cc1ccc(F)cc1)c1csc(Nc2nccc(C(F)(F)F)n2)n1 (centres undefined)	·	-0.4	-16.5	-1.7	3978
SMILES	MazEF act	BoNT-A LC inh2	BoNT-F LC inh	Anthrax LF prot	Autofluor counter
COc1ccc(OCc2nnc(SCC(N)=O)n2-c2ccccc2OC)cc1	-3.4	0.6	-3.5	-2.9	19312*
Cc1ccc2nc(CSc3nnc(-c4ccco4)n3-c3ccccc3)cc(=O)n2c1	-14.4	-0.5	0.6	-1.2	22931*
COC(=O)c1ccccc1NC(=O)Cn1c(SC)c(F)cnc1=O	-3.9	1.3	4.8	-1.4	19945*
NC(=O)C1(N2CCCCC2)CCN(CC(=O)Nc2cc(Cl)ccc2Cl)CC1	2.0	-2.9	-6.5	-4.5	24349*
Cc1cc(NO)nc(-c2ccc(Br)cc2)n1	2.1	-3.1	-5.1	-2.4	24290*
Cc1c2cc(O)c(=O)cc-2oc2cc(O)c(O)cc12	410.0*	9.3	-18.3	-15.0	17336*
CCCNC(=O)c1ccc(COc2ccc(CCC)cc2OC)o1	5.8	1.9	11.9	4.0	2940
CCc1nnc(NC(=O)CSc2nc3cc4c(cc3cc2CC)OCCO4)s1	81.7*	-0.5	5.7	-3.3	4459
CCOC(=O)Cn1nc(C)n(-c2ccc(C)cc2)c1=O	0.9	2.1	4.4	-1.3	22478*
O=S(=O)(Nc1ccc(Cc2ccncc2)cc1)c1cccs1	-7.5	-0.1	-17.1	0.2	9265
CN(C)c1ccc(/C=C/c2ccc3ccccc3[n+]2C)cc1	10.6	9.3	-35.2	-4.0	2045
O=c1oc(/C=C/c2ccccc2)nc2sc3c(c12)CCC3	323.6*	0.2	-7.6	0.6	4755
CCC(C)(C(=O)NC1CCCC1)N(Cc1ccco1)C(=O)c1ccccn1 (centres undefined)	5.9	-0.3	-4.0	2.3	6142
COc1ccc2nc(NC(=O)CSc3nnc4n3C(C)(C)Cc3ccccc3-4)sc2c1	0.9	9.8	6.3	-11.7	16715*
Cc1cc2cc(CN(Cc3ccco3)S(=O)(=O)c3c(C)ccc4nsnc34)c(=O)[nH]c2cc1C	-7.8	?	-1.5	0.6	20470*
Cc1cccc(OCc2n[nH]c(=S)o2)c1	0.2	-1.4	0.5	1.2	24801*
CC(C)[C@H](NC(=O)c1cccc(S(=O)(=O)N2CCCC2)c1)c1nc2ccccc2[nH]1	0.1	-0.7	-4.5	-2.7	2380
CC1=C(C)CC(C(=O)NCCc2ccccc2)C(C(=O)O)C1 (centres undefined)	6.1	0.2	0.3	0.0	23755*
Cc1ccsc1C(=O)N1CCCC(N2CCN(c3cccc(Cl)c3)CC2)C1 (centres undefined)	3.0	-0.5	-7.7	2.9	5813
Cc1ccccc1C(=O)NNC(=S)NC(=O)c1ccc(Cl)cc1Cl	-0.9	-1.4	-9.4	-1.3	11749
O=C(CCn1c(=O)c2sccc2n(CC(=O)OCc2ccccc2)c1=O)NCc1ccco1	-4.9	0.2	-3.3	-1.9	11636
Cc1ccc2nc3c(cc(C(=O)NCC4CCCO4)c(=N)n3CC3CCCO3)c(=O)n2c1 (centres undefined)	2.0	0.7	1.9	32.9*	3882
Cc1sc2ncnc(N3CCC(C(=O)Nc4nnc(SCc5ccccc5F)s4)CC3)c2c1C	-12.3	?	?	?	?
Cc1cn([C@H]2C[C@H](O)[C@@H](CCC(=O)NCc3ccco3)O2)c(=O)[nH]c1=O	-8.7	-0.7	-11.6	-3.2	3703
CCOC(=O)c1c(/N=C/C2C(=O)NC(=O)NC2=O)sc2c1CCC2	123.3*	-1.0	-1.8	-3.5	3797
COc1cccc(NC(=O)CN(C)CC(=O)c2c(C)[nH]c3ccccc23)c1	3.3	0.2	1.5	1.9	3566
CCOc1ccccc1N1CCN(Cc2cccc(OC)c2O)CC1	-3.3	?	-11.1	-2.8	17870*
